Assay in all cases: DAPPL (digital affinity profiling via proximity ligation, sequencing); 10 mM Tris-HCl pH 7.5, 50 mM NaCl, 1 mM DTT, 4% glycerol, room temperature, 30 min; GST-TFs on glutathione beads, 16-mer random dsDNA library, 0.1% formaldehyde crosslink after washing; high values mean tight binding
One assay concerns the target T1, FEV (Homo sapiens, UniProt Q99581 1-238).
T1 sequence: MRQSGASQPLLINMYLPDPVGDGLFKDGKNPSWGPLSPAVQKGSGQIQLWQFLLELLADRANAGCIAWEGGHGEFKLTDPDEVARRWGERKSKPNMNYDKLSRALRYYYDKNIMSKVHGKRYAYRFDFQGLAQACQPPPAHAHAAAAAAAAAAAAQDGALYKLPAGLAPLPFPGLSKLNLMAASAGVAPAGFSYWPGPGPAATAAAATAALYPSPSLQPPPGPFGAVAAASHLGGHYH
Particulars: protein: recombinant; tags: N-terminal GST; dsDNA, one strand shown. A digest of the protocol: (§1)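 Beads coated with glutathione captured GST-fused human transcription factors that had been expressed in yeast, and the factors were then given DNA barcodes and pooled with a tag-only sample. The pools were incubated with 200 nmole of a random double-stranded 16-mer DNA library in Tris/NaCl/DTT/glycerol buffer for 30 min at room temperature, washed, crosslinked with 0.1% formaldehyde and proximity-ligated with BsaI/T4 ligase at 37 °C for 1 h. PCR amplification and Illumina NextSeq500 sequencing came last. Binding signal is each hexamer's read frequency for a factor divided by its frequency for the tag-only sample.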

The next assay addresses ETV5 (Homo sapiens, UniProt P41161 1-510). The following applies: protein: recombinant; tags: N-terminal GST; dsDNA, one strand shown. A digest of the protocol:
as §1

Another assay has as its target HSF1 (Homo sapiens, UniProt Q00613 1-529). Particulars: protein: recombinant; tags: N-terminal GST; chain copies: 3; dsDNA, one strand shown. A digest of the protocol:
as §1

The next assay concerns the target T2, SPIC (Homo sapiens, UniProt Q8N5J4 1-248).
T2 sequence: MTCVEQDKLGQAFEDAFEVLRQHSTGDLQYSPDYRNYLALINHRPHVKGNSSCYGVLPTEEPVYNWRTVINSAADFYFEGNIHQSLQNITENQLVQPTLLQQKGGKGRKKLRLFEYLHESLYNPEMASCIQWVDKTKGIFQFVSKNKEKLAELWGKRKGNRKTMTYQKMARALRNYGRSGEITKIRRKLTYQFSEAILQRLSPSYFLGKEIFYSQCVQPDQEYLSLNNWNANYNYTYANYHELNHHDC
The following applies: protein: recombinant; tags: N-terminal GST; dsDNA, one strand shown. A digest of the protocol: as §1

A further assay deals with ELF4 (Homo sapiens, UniProt Q99607 1-663). The following applies: protein: recombinant; tags: N-terminal GST; dsDNA, one strand shown. A digest of the protocol:
as §1

For another assay, the target named is T3, ELK4 (Homo sapiens, UniProt P28324-2 1-405).
T3 sequence: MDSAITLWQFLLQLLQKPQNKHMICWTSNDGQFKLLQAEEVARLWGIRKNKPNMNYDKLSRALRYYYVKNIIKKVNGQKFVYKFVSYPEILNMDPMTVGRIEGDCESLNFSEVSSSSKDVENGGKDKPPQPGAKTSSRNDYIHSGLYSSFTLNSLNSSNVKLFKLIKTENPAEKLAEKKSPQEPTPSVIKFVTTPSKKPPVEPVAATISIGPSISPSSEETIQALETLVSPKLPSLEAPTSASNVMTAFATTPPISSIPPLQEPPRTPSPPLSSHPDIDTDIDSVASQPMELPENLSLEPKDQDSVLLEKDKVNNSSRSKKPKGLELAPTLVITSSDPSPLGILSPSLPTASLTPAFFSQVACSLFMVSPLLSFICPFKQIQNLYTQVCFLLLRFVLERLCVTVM
The following applies: protein: recombinant; tags: N-terminal GST; dsDNA, one strand shown. A digest of the protocol:
as §1

In another assay the target is T4, ETV2 (Homo sapiens, UniProt O00321 1-342).
T4 sequence: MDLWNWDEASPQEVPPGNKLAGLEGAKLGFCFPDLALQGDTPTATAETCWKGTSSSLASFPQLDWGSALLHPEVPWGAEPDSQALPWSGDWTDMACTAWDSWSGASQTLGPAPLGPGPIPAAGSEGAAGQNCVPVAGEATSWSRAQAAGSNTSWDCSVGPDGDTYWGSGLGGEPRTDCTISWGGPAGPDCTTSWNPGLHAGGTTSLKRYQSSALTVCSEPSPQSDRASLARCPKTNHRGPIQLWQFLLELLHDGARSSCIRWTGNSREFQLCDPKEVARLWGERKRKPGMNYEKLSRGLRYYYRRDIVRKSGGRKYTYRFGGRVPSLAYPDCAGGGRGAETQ
The following applies: protein: recombinant; tags: N-terminal GST; dsDNA, one strand shown. An outline of the steps: as §1

For a further assay, the target named is T5, ELF3 (Homo sapiens, UniProt P78545 1-371).
T5 sequence: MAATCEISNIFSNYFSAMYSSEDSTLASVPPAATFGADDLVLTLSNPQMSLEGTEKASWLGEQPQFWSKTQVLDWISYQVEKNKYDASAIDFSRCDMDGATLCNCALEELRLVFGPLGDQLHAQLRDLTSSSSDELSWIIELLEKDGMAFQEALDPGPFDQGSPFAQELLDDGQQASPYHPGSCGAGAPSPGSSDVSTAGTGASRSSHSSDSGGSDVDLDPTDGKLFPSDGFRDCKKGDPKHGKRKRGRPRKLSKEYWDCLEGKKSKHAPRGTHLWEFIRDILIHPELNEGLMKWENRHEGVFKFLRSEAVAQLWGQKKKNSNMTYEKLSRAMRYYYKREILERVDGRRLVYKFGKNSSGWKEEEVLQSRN
The following applies: protein: recombinant; tags: N-terminal GST; dsDNA, one strand shown. An outline of the steps: as §1

The next assay addresses CRX (Homo sapiens, UniProt O43186 1-299). The following applies: protein: recombinant; tags: N-terminal GST; dsDNA, one strand shown. An outline of the steps:
as §1

For the next assay, the target named is ETV1 (Homo sapiens, UniProt P50549 1-477). The following applies: protein: recombinant; tags: N-terminal GST; dsDNA, one strand shown. A digest of the protocol:
as §1

A further assay addresses T6, ERF (Homo sapiens, UniProt P50548 1-548).
T6 sequence: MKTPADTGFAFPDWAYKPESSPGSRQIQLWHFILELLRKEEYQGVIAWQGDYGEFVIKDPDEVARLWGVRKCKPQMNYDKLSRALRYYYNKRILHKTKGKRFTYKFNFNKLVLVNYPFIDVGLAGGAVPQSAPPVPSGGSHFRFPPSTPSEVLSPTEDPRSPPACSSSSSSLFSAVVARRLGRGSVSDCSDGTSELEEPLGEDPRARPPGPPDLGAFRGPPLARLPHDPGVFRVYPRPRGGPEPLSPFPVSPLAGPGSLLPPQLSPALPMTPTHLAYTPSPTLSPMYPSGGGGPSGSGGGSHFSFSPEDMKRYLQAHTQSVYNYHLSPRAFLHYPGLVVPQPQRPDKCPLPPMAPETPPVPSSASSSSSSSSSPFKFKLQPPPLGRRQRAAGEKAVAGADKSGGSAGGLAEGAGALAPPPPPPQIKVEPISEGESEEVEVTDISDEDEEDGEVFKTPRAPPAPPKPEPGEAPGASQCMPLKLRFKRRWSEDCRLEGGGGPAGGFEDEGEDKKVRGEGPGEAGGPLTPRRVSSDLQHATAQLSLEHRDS
Particulars: protein: recombinant; tags: N-terminal GST; dsDNA, one strand shown. An outline of the steps:
as §1

The target in the next assay is T7, ETV3L (Homo sapiens, UniProt Q6ZN32 1-361).
T7 sequence: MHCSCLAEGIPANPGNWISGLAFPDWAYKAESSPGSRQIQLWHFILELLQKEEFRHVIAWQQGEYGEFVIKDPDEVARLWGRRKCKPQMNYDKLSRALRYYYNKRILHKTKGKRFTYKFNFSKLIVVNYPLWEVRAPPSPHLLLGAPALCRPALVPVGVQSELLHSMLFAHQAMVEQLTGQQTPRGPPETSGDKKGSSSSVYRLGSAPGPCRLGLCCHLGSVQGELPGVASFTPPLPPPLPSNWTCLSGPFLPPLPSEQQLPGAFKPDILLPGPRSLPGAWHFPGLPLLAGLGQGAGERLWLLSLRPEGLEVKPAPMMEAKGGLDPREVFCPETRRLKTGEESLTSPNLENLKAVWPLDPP
Particulars: protein: recombinant; tags: N-terminal GST; dsDNA, one strand shown. An outline of the steps:
as §1

The next assay addresses T8, ETS2 (Homo sapiens, UniProt P15036 1-469).
T8 sequence: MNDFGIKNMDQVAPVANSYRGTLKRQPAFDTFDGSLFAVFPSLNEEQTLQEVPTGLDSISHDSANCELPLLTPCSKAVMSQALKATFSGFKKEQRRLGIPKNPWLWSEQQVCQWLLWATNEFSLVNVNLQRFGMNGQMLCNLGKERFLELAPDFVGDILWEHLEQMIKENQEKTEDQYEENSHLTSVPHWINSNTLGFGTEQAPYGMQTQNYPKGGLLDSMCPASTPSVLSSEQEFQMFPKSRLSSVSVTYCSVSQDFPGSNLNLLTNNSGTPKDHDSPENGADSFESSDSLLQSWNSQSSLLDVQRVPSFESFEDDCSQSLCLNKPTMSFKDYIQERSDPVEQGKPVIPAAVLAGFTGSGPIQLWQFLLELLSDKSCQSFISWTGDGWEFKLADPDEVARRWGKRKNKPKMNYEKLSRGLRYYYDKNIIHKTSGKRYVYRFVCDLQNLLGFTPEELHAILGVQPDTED
Particulars: protein: recombinant; tags: N-terminal GST; dsDNA, one strand shown. A digest of the protocol:
as §1

Another assay concerns the target T9, SPDEF (Homo sapiens, UniProt O95238 1-335).
T9 sequence: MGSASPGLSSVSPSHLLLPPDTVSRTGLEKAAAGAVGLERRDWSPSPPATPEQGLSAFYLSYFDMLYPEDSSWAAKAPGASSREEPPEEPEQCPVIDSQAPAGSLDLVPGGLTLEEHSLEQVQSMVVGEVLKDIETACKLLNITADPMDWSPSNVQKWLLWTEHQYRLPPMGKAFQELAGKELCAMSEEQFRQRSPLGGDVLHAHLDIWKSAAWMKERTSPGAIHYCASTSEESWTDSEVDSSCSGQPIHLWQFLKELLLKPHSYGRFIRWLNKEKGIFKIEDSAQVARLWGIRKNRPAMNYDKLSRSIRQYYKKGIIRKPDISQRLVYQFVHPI
Particulars: protein: recombinant; tags: N-terminal GST; dsDNA, one strand shown. A digest of the protocol:
as §1

For the next assay, the target named is T10, ETV7 (Homo sapiens, UniProt Q9Y603 1-341).
T10 sequence: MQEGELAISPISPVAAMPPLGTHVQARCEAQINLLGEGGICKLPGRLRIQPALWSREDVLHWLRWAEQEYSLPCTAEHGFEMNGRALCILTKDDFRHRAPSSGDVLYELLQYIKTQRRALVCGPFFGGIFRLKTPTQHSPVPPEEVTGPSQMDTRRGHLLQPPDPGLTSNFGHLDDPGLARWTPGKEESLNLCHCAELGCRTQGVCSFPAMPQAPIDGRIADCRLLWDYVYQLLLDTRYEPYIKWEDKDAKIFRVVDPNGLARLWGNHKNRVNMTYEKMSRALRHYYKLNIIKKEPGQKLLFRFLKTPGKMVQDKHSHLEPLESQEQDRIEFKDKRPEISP
The following applies: protein: recombinant; tags: N-terminal GST; dsDNA, one strand shown. An outline of the steps: as §1

The target of another assay is T11, ELF5 (Homo sapiens, UniProt Q9UKW6-2 1-255).
T11 sequence: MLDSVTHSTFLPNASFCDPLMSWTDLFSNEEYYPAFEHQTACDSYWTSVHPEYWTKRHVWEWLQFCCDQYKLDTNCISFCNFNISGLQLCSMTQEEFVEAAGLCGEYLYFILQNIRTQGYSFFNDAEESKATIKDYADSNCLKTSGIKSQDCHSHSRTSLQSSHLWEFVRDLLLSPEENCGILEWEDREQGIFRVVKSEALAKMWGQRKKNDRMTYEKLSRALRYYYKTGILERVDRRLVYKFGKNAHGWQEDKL
Particulars: protein: recombinant; tags: N-terminal GST; dsDNA, one strand shown. An outline of the steps: as §1

Another assay addresses T12, ETV3 (Homo sapiens, UniProt P41162-2 1-143).
T12 sequence: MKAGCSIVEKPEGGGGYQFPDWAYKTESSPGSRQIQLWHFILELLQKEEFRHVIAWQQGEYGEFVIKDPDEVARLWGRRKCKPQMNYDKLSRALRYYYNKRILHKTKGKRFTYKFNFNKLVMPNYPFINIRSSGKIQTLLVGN
Particulars: protein: recombinant; tags: N-terminal GST; dsDNA, one strand shown. A digest of the protocol:
as §1

A further assay deals with ETV6 (Homo sapiens, UniProt P41212 1-452). Particulars: protein: recombinant; tags: N-terminal GST; dsDNA, one strand shown. An outline of the steps:
as §1

Sequence of ETV1 (P50549 whole entry): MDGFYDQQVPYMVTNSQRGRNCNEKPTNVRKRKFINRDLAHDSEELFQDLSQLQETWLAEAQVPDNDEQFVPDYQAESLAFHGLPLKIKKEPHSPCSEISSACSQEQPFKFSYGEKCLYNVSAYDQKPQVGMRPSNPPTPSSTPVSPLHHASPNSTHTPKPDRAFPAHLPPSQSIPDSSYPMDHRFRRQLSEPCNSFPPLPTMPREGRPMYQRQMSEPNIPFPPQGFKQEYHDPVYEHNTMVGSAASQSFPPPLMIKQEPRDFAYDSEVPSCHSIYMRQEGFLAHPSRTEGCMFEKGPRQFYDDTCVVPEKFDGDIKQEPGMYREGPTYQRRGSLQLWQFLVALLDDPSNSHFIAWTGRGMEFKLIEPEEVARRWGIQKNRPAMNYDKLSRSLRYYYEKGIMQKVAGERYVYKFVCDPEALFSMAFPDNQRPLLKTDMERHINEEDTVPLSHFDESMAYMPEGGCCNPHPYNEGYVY
Sequence of ETV5 (P41161 whole entry): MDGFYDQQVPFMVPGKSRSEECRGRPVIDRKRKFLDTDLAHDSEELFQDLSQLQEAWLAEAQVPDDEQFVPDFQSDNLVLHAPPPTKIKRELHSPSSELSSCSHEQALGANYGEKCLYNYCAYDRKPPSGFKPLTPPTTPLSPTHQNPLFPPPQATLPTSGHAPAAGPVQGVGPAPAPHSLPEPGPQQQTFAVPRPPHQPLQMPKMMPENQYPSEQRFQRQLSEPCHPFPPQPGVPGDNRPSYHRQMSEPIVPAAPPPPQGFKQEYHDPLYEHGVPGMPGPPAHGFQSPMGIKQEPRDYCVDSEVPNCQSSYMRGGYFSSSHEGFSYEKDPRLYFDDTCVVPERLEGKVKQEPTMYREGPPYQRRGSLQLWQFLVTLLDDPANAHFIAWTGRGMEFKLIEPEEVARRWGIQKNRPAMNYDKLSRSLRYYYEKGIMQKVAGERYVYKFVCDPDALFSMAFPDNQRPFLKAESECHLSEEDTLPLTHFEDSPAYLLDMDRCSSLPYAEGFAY
Sequence of ELF4 (Q99607 whole entry): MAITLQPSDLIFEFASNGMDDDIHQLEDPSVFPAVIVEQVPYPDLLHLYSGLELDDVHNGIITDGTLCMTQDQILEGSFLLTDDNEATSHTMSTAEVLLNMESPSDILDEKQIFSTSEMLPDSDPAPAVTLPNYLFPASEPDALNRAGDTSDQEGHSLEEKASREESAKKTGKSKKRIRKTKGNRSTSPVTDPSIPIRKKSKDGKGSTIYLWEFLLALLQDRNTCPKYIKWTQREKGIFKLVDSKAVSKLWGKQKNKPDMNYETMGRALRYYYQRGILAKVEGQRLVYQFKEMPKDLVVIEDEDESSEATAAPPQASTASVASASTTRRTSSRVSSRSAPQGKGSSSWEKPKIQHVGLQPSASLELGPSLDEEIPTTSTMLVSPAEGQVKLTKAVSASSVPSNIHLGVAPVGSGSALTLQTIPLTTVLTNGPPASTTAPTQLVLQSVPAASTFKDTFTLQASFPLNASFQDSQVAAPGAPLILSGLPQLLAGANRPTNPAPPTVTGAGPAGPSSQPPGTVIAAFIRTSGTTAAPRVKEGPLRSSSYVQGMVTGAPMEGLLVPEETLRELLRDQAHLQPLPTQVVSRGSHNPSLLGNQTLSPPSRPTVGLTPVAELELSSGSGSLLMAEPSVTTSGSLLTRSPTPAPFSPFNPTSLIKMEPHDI
Sequence of ETV6 (P41212 whole entry): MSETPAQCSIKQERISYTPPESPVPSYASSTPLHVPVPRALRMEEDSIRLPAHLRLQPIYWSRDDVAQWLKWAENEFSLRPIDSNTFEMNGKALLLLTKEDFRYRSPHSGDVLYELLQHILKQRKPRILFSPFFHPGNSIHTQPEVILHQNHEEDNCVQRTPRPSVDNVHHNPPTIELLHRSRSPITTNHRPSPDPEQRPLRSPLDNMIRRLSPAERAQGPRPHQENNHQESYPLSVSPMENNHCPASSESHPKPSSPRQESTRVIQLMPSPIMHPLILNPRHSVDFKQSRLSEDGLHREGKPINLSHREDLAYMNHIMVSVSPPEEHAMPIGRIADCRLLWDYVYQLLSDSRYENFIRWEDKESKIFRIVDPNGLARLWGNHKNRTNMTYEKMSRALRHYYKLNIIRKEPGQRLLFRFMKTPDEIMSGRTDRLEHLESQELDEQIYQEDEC
Sequence of HSF1 (Q00613 whole entry): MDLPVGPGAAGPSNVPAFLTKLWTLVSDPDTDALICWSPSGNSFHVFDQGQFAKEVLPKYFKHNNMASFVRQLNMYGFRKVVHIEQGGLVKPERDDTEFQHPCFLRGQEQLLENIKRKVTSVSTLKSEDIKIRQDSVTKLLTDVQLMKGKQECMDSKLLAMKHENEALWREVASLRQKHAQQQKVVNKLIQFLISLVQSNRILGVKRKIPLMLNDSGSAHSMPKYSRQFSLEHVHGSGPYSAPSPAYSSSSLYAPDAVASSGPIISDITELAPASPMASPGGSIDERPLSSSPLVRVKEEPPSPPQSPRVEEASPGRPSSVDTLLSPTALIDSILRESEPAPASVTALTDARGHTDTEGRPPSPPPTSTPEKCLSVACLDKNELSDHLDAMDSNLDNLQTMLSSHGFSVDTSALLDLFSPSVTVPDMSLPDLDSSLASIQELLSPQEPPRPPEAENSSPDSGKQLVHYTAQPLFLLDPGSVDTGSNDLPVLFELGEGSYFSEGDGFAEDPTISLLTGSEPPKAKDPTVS
Sequence of CRX (O43186 whole entry): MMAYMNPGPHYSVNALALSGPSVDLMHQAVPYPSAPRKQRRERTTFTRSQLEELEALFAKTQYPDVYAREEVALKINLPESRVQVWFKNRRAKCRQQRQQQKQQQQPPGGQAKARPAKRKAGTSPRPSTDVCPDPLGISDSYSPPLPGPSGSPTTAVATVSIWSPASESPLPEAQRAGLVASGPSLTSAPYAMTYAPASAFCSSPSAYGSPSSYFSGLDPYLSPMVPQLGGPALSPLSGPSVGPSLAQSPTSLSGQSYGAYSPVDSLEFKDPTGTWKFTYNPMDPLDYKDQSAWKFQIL

As to AATAGC, the binding signal is 1.18 fold enrichment (6-mer frequency, TF over GST control) with FEV; 1.19 fold enrichment (6-mer frequency, TF over GST control) in the assay with ETV5; 1.07 fold enrichment (6-mer frequency, TF over GST control) in the assay with HSF1; 1.01 fold enrichment (6-mer frequency, TF over GST control) in the assay with SPIC; 1.15 fold enrichment (6-mer frequency, TF over GST control) with ELF4; 1.19 fold enrichment (6-mer frequency, TF over GST control) in the assay with ELK4. The binding signal with ETV2 was 1.17 fold enrichment (6-mer frequency, TF over GST control); with ELF3, 1.23 fold enrichment (6-mer frequency, TF over GST control); with CRX it was 1.15 fold enrichment (6-mer frequency, TF over GST control); with ETV1 it was 1.13 fold enrichment (6-mer frequency, TF over GST control); in the assay with ERF it was 1.25 fold enrichment (6-mer frequency, TF over GST control); with ETV3L, 1.03 fold enrichment (6-mer frequency, TF over GST control). The binding signal with ETS2 is 1.15 fold enrichment (6-mer frequency, TF over GST control); with SPDEF, 1.1 fold enrichment (6-mer frequency, TF over GST control); with ETV7, 1.19 fold enrichment (6-mer frequency, TF over GST control); with ELF5, 1.16 fold enrichment (6-mer frequency, TF over GST control); with ETV3, 1.23 fold enrichment (6-mer frequency, TF over GST control); with ETV6 it was 1.1 fold enrichment (6-mer frequency, TF over GST control).

These data come from PMC7862700, “An all-to-all approach to the identification of sequence-specific readers for epigenetic DNA modifications on cytosine”.
